Our source for the Potency and outcome values is PubChem BioAssay (Tox21).

A short description of assay [1]: qHTS assay to identify small molecule antagonists of the peroxisome proliferator-activated receptor delta (PPARd) signaling pathway - cell viability counter screen (AID 743213; active = well fitted curve in the direction sought with a large enough effect in the repeat runs; an effect the other way counts as inactive or inconclusive; note: nearly all actives have a fitted effect of over 50% in size). A digest of the protocol: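 Cytotoxicity counter screen: CellTiter-Glo luminescence read 30 min after addition, in the same wells as the reporter assay. There, PPARd UAS-bla HEK293H cells (3000/well) were treated 17 h at 37 C with compound and 300 nM L165041.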
Background: qHTS replaces the single test concentration by a dilution series.

The nature of assay [2]: qHTS assay to identify small molecule antagonists of the farnesoid-X-receptor (FXR) signaling pathway - cell viability counter screen (AID 743221; active = well fitted cell-killing curve with a large enough effect in the repeat runs, not every such curve was filed as active; note: nearly all actives have a fitted effect of over 50% in size). A digest of the protocol:
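GeneBLAzer FXR-UAS-bla HEK 293T cells, compound plus chenodeoxycholic acid (50 uM final), 16 h at 37 C. CellTiter-Glo added to the same wells after the beta-lactamase read; luminescence read after 30 min at room temperature as viability.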

Assay [3] has as its target Vitamin D3 receptor (Homo sapiens) (UniProt P11473). The experiment in a line: qHTS assay to identify small molecule agonists of the vitamin D receptor (VDR) signaling pathway (AID 743222). A digest of the protocol:
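Agonist activity measured in VDR-bla reporter cells. Exposure 16 h, 37C, 5% CO2; detection by B/G FRET substrate, 2 h RT.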

Assay [4] can be described thus: qHTS assay to identify small molecule agonists of the vitamin D receptor (VDR) signaling pathway - cell viability counter screen (AID 743224; active = well fitted curve in the direction sought with a large enough effect in the repeat runs; an effect the other way counts as inactive or inconclusive; note: series mostly up to about 63 µM; nearly all actives have a fitted effect of over 50% in size). The method in brief:
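VDR-bla cell line, quantitative HTS format; 16 h compound incubation (37C, 5% CO2); ATP-based CellTiter-Glo luminescence measured in the reporter assay wells.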

The nature of assay [5]: qHTS assay to identify small molecule antagonists of the vitamin D receptor (VDR) signaling pathway - cell viability counter screen (AID 743225; active = well fitted curve in the direction sought with a large enough effect in the repeat runs; an effect the other way counts as inactive or inconclusive; note: nearly all actives have a fitted effect of over 50% in size). The method in brief: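 VDR-UAS-bla HEK 293T cells were plated and incubated 4 h at 37C, then dosed with compound plus 3 nM (final) 1-alpha,25-dihydroxyvitamin D3 for 16 h. After the 2 h beta-lactamase read, viability in the same wells was read as CellTiter-Glo luminescence after 30 min at room temperature.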

Assay [6] is described as follows: qHTS assay to identify small molecule agonists of the NFkB signaling pathway - cell viability counter screen (AID 1159515). Note: series mostly up to about 61 µM; nearly all actives have a fitted effect of over 55% in size. The method in brief: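 Viability in NFkB-bla ME-180 cells was measured by CellTiter-Glo luminescence, 30 min room temperature, in wells already treated 5 hr with compounds and read for reporter FRET.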
Assay [7] in a line: qHTS assay to identify small molecule agonists of the endoplasmic reticulum stress response signaling pathway (AID 1159516; active = well fitted activation curve with a large enough effect in the signal ratio in the repeat runs, not every such curve was filed as active; the % refers to the signal ratio). A digest of the protocol: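 ER stress element reporter (bla) in HeLa. 1,500 cells/well, overnight attachment; 5 hr compound; 2 hr RT substrate; dual-emission fluorescence.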
Assay [8] is described as follows: qHTS assay to identify small molecule agonists of the endoplasmic reticulum stress response signaling pathway - cell viability counter screen (AID 1159517). A digest of the protocol: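 Cells, HeLa ESRE-bla; density, 1,500/well; dosing, 5 hr at 37 C, 5% CO2; readout, CellTiter-Glo luminescence after 30 min RT.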
Assay [9] is described as follows: qHTS assay to identify small molecule antagonists of the retinoid-related orphan receptor gamma (ROR-gamma) signaling pathway - cell viability counter screen (AID 1159520; active = well fitted curve in the direction sought with a large enough effect in the repeat runs; an effect the other way counts as inactive or inconclusive; note: nearly all actives have a fitted effect of over 50% in size). The method in brief:
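Cytotoxicity was read from cellular ATP (CellTiter-Glo luminescence) after 16 hr at 37 C with 1 uM doxycycline induction. The inducer was added 2 hr after compound transfer to Tet-on ROR gamma CHO cells.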

Assay [10] deals with Nuclear receptor ROR-gamma (Homo sapiens) (UniProt P51449). The experiment in a line: qHTS assay to identify small molecule antagonists of the retinoid-related orphan receptor gamma (ROR-gamma) signaling pathway (AID 1159521; active = well fitted curve in the direction sought with a large enough effect in the repeat runs; an effect the other way counts as inactive or inconclusive). A digest of the protocol: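 Tet-on ROR-gamma CHO cells with ROR response element-luciferase reporter; compounds added 2 hr before 1 uM doxycycline induction, then 16 hr at 37 C. Antagonism scored as decreased ONE-Glo luminescence.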

The nature of assay [11]: qHTS assay to identify small molecule agonists of the AP-1 signaling pathway - cell viability counter screen (AID 1159525). Note: nearly all actives have a fitted effect of over 55% in size. A digest of the protocol:
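Luminescent ATP readout (Cell Titer Glo, 30 min RT), normalised to DMSO and tetra n-octyl ammonium bromide controls. Cells were ME-180 AP-1-bla in 0.5% dialyzed FBS Opti-MEM, with a 5 h, 37 °C compound exposure.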

Assay [12] can be described thus: qHTS assay to identify small molecule agonists of the AP-1 signaling pathway (AID 1159526).
Assay [13] concerns the target Retinoic acid receptor RXR-alpha (Homo sapiens) (UniProt P19793). The experiment in a line: qHTS assay to identify small molecule agonists of the RXR signaling pathway (AID 1159527). Note: nearly all actives have a fitted effect of over 35% in size. The method in brief: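 GeneBLAzer RXR-alpha-UAS-bla HEK 293T cells in 2% charcoal-stripped FBS medium were exposed to compounds for 16 hr at 37 C in agonist mode. Beta-lactamase reporter read as 460/530 nm FRET ratio after 2 hr substrate loading.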

The nature of assay [14]: qHTS assay to identify small molecule agonists of the peroxisome proliferator-activated receptor delta (PPARd) signaling pathway - cell viability counter screen (AID 743211; active = well fitted curve in the direction sought with a large enough effect in the repeat runs; an effect the other way counts as inactive or inconclusive; note: nearly all actives have a fitted effect of over 55% in size; note: potency is the fitted concentration of half-maximal effect). A digest of the protocol: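 PPARd-bla HEK293H cells (3000/well) were pre-incubated 5 h at 37 C, then exposed to compound for 17 h at 37 C. After 2 h with LiveBLAzer substrate, CellTiter-Glo was added to the same wells; luminescence read after 30 min at room temperature.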

Assay [15] in a line: qHTS assay to identify small molecule agonists of the farnesoid-X-receptor (FXR) signaling pathway - cell viability counter screen (AID 743218; active = well fitted curve in the direction sought with a large enough effect in the repeat runs; an effect the other way counts as inactive or inconclusive; note: nearly all actives have a fitted effect of over 45% in size). The method in brief:
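In GeneBLAzer FXR-UAS-bla HEK 293T cells, compounds act for 16 h at 37 C. Cell viability is then scored in the reporter wells by CellTiter-Glo, 30 min at RT, luminescence.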

Assay [16] has as its target Peroxisome proliferator-activated receptor delta (Homo sapiens) (UniProt Q03181). The experiment in a line: qHTS assay to identify small molecule agonists of the peroxisome proliferator-activated receptor delta (PPARd) signaling pathway (AID 743212). A digest of the protocol: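 HEK293H UAS-bla reporter cells, human PPARd system; compounds delivered in DMSO after 5 h plating, then at 37 C. Beta-lactamase FRET read, 2 h RT substrate step.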

Assay [17] concerns the target Bile acid receptor (Homo sapiens) (UniProt Q96RI1). The experiment in a line: qHTS assay to identify small molecule antagonists of the farnesoid-X-receptor (FXR) signaling pathway (AID 743217; active = well fitted inhibition curve with a large enough effect in the signal ratio in the repeat runs, not every such curve was filed as active; the % refers to the signal ratio; note: potency is the fitted concentration of half-maximal effect). The method in brief: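 Beta-lactamase reporter under UAS control in HEK 293T cells; compound exposure 16 h at 37 °C in the presence of chenodeoxycholic acid (50 uM final); signal from B/G FRET substrate after 2 h at room temperature.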

The target is the same in assay [18]. The experiment in a line: qHTS assay to identify small molecule agonists of the farnesoid-X-receptor (FXR) signaling pathway (AID 743220; active = well fitted activation curve with a large enough effect in the signal ratio in the repeat runs, not every such curve was filed as active; the % refers to the signal ratio). The method in brief: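 Beta-lactamase reporter under UAS control in GeneBLAzer FXR HEK 293T cells (5000/well) measured with LiveBLAzer FRET substrate after 2 h at room temperature. Compound exposure lasted 16 h at 37C.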

For assay [19], the target named is Vitamin D3 receptor (Homo sapiens) (UniProt P11473). The experiment in a line: qHTS assay to identify small molecule antagonists of the vitamin D receptor (VDR) signaling pathway (AID 743223; active = well fitted inhibition curve with a large enough effect in the signal ratio in the repeat runs, not every such curve was filed as active; the % refers to the signal ratio; note: potency is the fitted concentration of half-maximal effect). A digest of the protocol: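 VDR-bla cells were treated with compound plus 3 nM final 1alpha,25-dihydroxyvitamin D3 for 16 h at 37C. Beta-lactamase reporter read by B/G FRET substrate fluorescence after 2 h at room temperature. qHTS format.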
Sequence of Vitamin D3 receptor (Homo sapiens) (P11473 whole entry, looked up): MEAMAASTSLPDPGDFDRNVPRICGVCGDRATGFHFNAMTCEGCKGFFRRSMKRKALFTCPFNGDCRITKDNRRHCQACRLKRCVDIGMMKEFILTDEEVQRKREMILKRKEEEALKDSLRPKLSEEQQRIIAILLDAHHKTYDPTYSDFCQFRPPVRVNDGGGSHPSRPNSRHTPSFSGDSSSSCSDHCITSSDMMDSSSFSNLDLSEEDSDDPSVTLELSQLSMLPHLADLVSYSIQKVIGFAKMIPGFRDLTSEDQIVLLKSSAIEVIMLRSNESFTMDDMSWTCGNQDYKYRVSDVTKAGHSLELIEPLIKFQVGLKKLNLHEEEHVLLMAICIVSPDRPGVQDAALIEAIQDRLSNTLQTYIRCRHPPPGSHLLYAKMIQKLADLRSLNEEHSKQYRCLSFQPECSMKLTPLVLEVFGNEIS

In assay [20] the target is Peroxisome proliferator-activated receptor delta (Homo sapiens) (UniProt Q03181). The experiment in a line: qHTS assay to identify small molecule antagonists of the peroxisome proliferator-activated receptor delta (PPARd) signaling pathway (AID 743215; active = well fitted inhibition curve with a large enough effect in the signal ratio in the repeat runs, not every such curve was filed as active; the % refers to the signal ratio;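 note: cells stimulated with agonist L165041 at 300 nM final during compound exposure; series mostly up to about 62 µM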). A digest of the protocol:
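Antagonist-mode beta-lactamase reporter screen: HEK293H cells with UAS-bla under PPARd control, stimulated by 300 nM L165041 (final) alongside test compound for 17 h at 37 C, then FRET fluorescence after 2 h substrate incubation.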

Where “and” joins values, the source holds several entries; their conditions need not be identical. Equal values may be shown once. Records with an inconclusive call do not appear. Calls of active or inactive are those of the source. Unless noted, calls come from the whole dose curve.

Sequence of Bile acid receptor (Homo sapiens) (Q96RI1 whole entry, looked up): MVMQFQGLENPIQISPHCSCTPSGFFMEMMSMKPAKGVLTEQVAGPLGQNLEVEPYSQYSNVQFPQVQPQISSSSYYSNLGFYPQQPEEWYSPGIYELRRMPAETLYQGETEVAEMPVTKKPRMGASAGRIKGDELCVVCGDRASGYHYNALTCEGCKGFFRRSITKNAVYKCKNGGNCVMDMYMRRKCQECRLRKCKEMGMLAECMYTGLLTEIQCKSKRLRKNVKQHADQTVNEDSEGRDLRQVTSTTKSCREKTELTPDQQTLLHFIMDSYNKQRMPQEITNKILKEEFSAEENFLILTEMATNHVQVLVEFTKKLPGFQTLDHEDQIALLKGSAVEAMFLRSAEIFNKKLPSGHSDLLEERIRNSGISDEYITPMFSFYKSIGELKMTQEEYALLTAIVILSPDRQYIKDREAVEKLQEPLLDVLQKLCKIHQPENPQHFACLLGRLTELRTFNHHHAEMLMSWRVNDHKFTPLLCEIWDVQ
Sequence of Peroxisome proliferator-activated receptor delta (Homo sapiens) (Q03181 whole entry, looked up): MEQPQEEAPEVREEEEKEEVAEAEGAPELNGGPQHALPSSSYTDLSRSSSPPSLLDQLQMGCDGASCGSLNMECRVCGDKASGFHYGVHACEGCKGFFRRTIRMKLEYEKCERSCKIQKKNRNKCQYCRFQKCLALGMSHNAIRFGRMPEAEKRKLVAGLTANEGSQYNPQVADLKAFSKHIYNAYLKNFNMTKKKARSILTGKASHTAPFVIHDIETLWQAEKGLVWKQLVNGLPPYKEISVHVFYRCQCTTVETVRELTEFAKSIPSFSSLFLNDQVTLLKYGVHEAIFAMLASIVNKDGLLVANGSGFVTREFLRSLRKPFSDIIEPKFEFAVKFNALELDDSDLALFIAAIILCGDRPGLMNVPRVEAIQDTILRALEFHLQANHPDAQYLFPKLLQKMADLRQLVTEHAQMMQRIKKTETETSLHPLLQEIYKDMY
Sequence of Retinoic acid receptor RXR-alpha (Homo sapiens) (P19793 whole entry, looked up): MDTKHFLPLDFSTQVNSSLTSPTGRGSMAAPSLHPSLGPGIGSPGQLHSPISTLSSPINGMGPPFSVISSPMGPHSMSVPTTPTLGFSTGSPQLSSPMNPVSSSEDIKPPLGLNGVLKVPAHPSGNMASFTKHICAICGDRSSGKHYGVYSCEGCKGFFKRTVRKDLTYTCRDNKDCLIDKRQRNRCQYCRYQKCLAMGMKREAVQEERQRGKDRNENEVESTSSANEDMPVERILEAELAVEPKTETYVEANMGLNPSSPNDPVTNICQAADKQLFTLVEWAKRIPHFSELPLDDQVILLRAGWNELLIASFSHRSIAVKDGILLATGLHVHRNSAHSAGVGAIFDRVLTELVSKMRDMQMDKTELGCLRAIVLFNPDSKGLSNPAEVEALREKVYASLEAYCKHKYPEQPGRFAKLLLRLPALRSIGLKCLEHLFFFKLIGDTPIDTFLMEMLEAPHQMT

With `O=C(O)CF`, the Potency entry in [1], in assay [2], in assay [4], in assay [5], in assay [6] and in assay [7] was “inactive” each time. In addition, the Potency result in assay [8], in assay [9], in [10], in assay [11] and in [13] was “inactive” each time. Moreover, the call in assay [3] and in assay [12] was inactive.
Regarding `Nc1ccc2ccccc2c1`, the Potency result in [14], in assay [1], in assay [15], in assay [2], in [4] and in assay [5] was “inactive” in each case. Moreover, the Potency result in assay [6], in assay [7], in assay [8], in assay [9], in assay [10] and in assay [11] was “inactive” throughout. Also, the Potency entry in [13] is “inactive”. In addition, the call in assay [3] and in [12] was inactive.
`CN(C)P(=O)(N(C)C)N(C)C`: the Potency entry in assay [16], in [1], in [17], in assay [18], in assay [2] and in [19] was “inactive” in each case. Moreover, the Potency entry in assay [5], in assay [6], in assay [7], in [8], in assay [9] and in assay [10] was “inactive” in each case. The Potency result in assay [11] and in assay [13] was “inactive” in each case. Further, the molecule was classed as inactive in [3] and in [12].
As to `CC[n+]1c(-c2ccccc2)c2cc(N)ccc2c2ccc(N)cc21`, the Potency in assay [14] was 24.4 µM (active); in assay [17] it was 7.73 µM (active) and 5.31 µM (active); in assay [19], 12 µM (active). Also, the Potency result in assay [16], in [1], in assay [2], in assay [5], in [6] and in [7] was “inactive” each time. For the same molecule, the Potency entry in assay [8], in assay [9], in assay [10] and in [11] was “inactive” throughout. Moreover, the molecule was called inactive in [3] and in assay [12].
On to `CCNCC`, for which the Potency result in assay [14], in [16], in assay [1], in [20], in assay [2] and in [4] was “inactive” in each case. Moreover, the Potency entry in assay [5], in assay [6], in [7], in [8], in assay [9] and in [10] was “inactive” each time. The Potency result in [11] and in [13] was “inactive” each time. For the same molecule, the result in assay [3] and in assay [12] was inactive.
As for `C[C@]12CC[C@H]3[C@@H](CCC4=CC(=O)CC[C@@H]43)[C@@H]1CC[C@@H]2O`, the Potency result in [16], in [1], in [20], in [17], in assay [15] and in [18] was “inactive” in each case. Moreover, the Potency result in assay [2], in assay [19], in [4], in [5], in [6] and in assay [7] was “inactive” throughout. Besides, the Potency result in [8], in [9], in assay [10], in assay [11] and in [13] was “inactive” each time. Moreover, the outcome in assay [3] and in [12] was inactive.
Consider `ClCc1ccccn1`, for which the Potency result in assay [16], in [1], in [2], in [19], in assay [5] and in [6] was “inactive” in each case. Further, the Potency result in assay [7], in [8], in assay [9], in [10], in assay [11] and in assay [13] was “inactive” each time. Besides, the result in [3] and in [12] was inactive.
For `Clc1ccc(C(Cl)(Cl)Cl)cc1`, the Potency entry in assay [1], in [17], in assay [18], in [2], in assay [4] and in assay [5] was “inactive” each time. The Potency entry in assay [6], in [7], in assay [8], in [9], in assay [10] and in [11] was “inactive” throughout. Also, the Potency result in assay [13] is “inactive”. Further, the molecule was classed as inactive in assay [12].
